Shown is part of a subset that was picked to be rich in hits.
Vaccinia Venus: qHTS for Stage-Specific Inhibitors of Vaccinia Orthopoxvirus: Venus Reporter Primary qHTS; Vaccinia virus Venus reporter expression, fluorescence; Potency, µM (highest dose often 36.5 µM), inactives show at the top dose activity change, negative = inhibition, most hits filed as inhibitors; 330,000 compounds, 0.46% hits; calls by dose curve; tested in A549 cells; further: potency means the concentration at half of the fitted maximal effect; on the % scale 0 is the no-effect control and ±100 the full control effect; nearly all actives have a fitted effect of over 30% in size
Shiga inhibitor: A qHTS for Small Molecule Inhibitors of Shiga Toxin; AID 2315, 2010; inhibition, % at 38.7 µM; Vero cells, Shiga toxin protein synthesis inhibition reporter; 290,000 compounds, 9.2% hits; in the data active means inhibition mostly above about 28%, no sharp cut-off; inactive means mostly below about 43%; further: 0% is about no effect
CHX counter: Cycloheximide Counterscreen for Small Molecule Inhibitors of Shiga Toxin | cell reporter, cycloheximide protein synthesis inhibition counterscreen | max response, % | 300,000 compounds, 12% hits | AID 2314, 2010; in the data active means max response mostly above about 13%, no sharp cut-off; inactive means mostly below about 14%; further: read at 38.3 µM for the half of the compounds with a filed dose; 0% is about no effect
Lassa entry inh: qHTS for Inhibitors of binding or entry into cells for Lassa Virus. 300,000 compounds, 1.2% hits. Lassa virus pseudotype entry inhibition, cell reporter. Potency, µM (titrated, usually from 37.9 µM), for inactives: top-dose activity change, negative = inhibition, most hits filed as inhibitors; calls by dose curve; tested in HEK293 cells; further: potency means the concentration at half of the fitted maximal effect; on the % scale 0 is the no-effect control and ±100 the full control effect; nearly all actives have a fitted effect of over 50% in size
Marburg entry inh: qHTS for inhibitors of binding or entry into cells for Marburg Virus. Marburg virus pseudotyped entry inhibition, cell reporter. Potency, µM (titrated, usually from 37.8 µM), for the others: at the highest dose activity change, negative = inhibition, usual class: inhibitors. 300,000 compounds, 1.8% hits; calls by dose curve; tested in HEK293 cells; further: potency means the concentration at half of the fitted maximal effect; on the % scale 0 is the no-effect control and ±100 the full control effect
VACV mCherry inh: qHTS for Stage-Specific Inhibitors of Vaccinia Orthopoxvirus: mCherry Reporter Primary qHTS | Vaccinia virus mCherry reporter infection, fluorescence | Potency, µM (top dose mostly 36.5 µM), for the others: at the highest dose activity change, negative = inhibition, most hits filed as inhibitors | 310,000 compounds, 0.63% hits | AID 720579, 2013; calls by dose curve; tested in A549 cells; further: potency means the concentration at half of the fitted maximal effect; on the % scale 0 is the no-effect control and ±100 the full control effect; nearly all actives have a fitted effect of over 35% in size
* = called active by the depositor; i = inactive; u = inconclusive; x = no result shown; ! = a repeat was not active; [ ] = remark or other dose.

SMILES	Vaccinia Venus	Shiga inhibitor	CHX counter	Lassa entry inh	Marburg entry inh	VACV mCherry inh
S=C(c1ccc(-c2ccc(Cl)cc2Cl)o1)N1CCCCC1	-20%	78*	42*	-15%	u	-24%
O=C(COc1ccccc1C(=O)Nc1ccccc1)Nc1cccc(Cl)c1	-28%	x	x	x	x	-7%
Cc1cc2nc(CS)[nH]c2cc1C	u	60	17*	x	x	u
Cc1cccc(NC(=O)c2c(C)oc3ncnc(N4CCCCC4)c23)c1C	-10%	x	x	0%[46.1 µM]	x	i
O=C1c2cccc(OCC(=O)N3CCCc4ccccc43)c2CCN1Cc1ccc(Br)cc1	u	-5	12	21µM*	u	u
O=C(O)C1CC=CCC1C(=O)Nc1ccc(Oc2ccc(Cl)cc2)cc1 (stereo not drawn)	-13%	12	1	5%	u	i
O=C(NCC1CCCO1)C1CC1(c1ccccc1)c1ccccc1 (stereo not drawn)	-12%	-14	-2	x	x	i
COc1ccc(OCCNc2cc(N3CCOCC3)ccc2[N+](=O)[O-])cc1	u	-12	13	-14%	u	11µM*
Nc1c(C(=O)NC2CCCC2)sc2nc(-c3cccs3)ccc12	-17%	39	22*	29%	17%	-24%
Cn1nnnc1SCc1cccc2ccccc12	-10%	25	7	-12%	-23%[46.1 µM]	-3%
O=C(CSc1nccn1-c1ccccc1)c1ccc(Br)cc1	6%	39*	16*	4%	2%	x
COc1cc(OC)c(/C=C/c2nccc3ccccc23)c(OC)c1	-21%	x	x	x	x	-26%
COC(=O)c1cn([C@H]2C[C@@H](C(=O)N3CCCCCC3)N(Cc3ccsc3)C2)nn1	-7%	x	x	x	x	-10%
c1ccc2[nH]c(-c3ccnc4ccccc34)nc2c1	-13%	32	27*	10%	6%	i
CC(C)CNC(=O)C1CCN(Cc2ccc(OCc3ccccc3)cc2)CC1	-19%	79*	27*	4%	u	-20%
Cc1ccc(Cl)cc1N1CCN(C(=O)c2cc3c(=O)[nH]c4ccccc4c3n2C)CC1	-14%	14	-2	u	5.6µM*!	u
CC(=O)Nc1ccc(S(=O)(=O)N[C@@H](C)C(=O)OCC(=O)c2ccc(Br)s2)cc1	-14%	x	x	x	x	-16%
COCc1cc(C)nc2sc(C(=O)Nc3nccs3)c(N)c12	u	50	42*	x	x	u
CCOC(=O)c1ccc(NC(=O)c2ccc(NS(C)(=O)=O)cc2)cc1	-11%	15	12	-5%	14%	-16%
Cc1ccc(C(=O)Nc2cc3c(cc2Cl)OCCCO3)cc1	-13%	65*	50*	u	u	x
COc1ccc(/C=C/c2nnc(NC(=O)COc3ccccc3)s2)cc1	-2%	28	-2	18%	13%[46.1 µM]	i
O=C(CN(Cc1ccccc1)S(=O)(=O)c1ccc(Br)cc1)NCc1ccco1	x	25*	15	-2%	-2%	x
COc1cc(/C=N/N2C(=O)C3C4C=CC(CC4)C3C2=O)ccc1O (stereo not drawn)	-12%	57*	42	2%[46.1 µM]	7%[46.1 µM]	-7%
COc1ccc(CN2CCOc3ccc(C(O)c4cccnc4)cc3C2)cc1O (stereo not drawn)	-7%	x	x	x	x	-13%
CCOC(=O)N1CCN(C(=O)c2ccc(OC)cc2)CC1	x	-4	-5	1%	-1%	x
SMILES	Vaccinia Venus	Shiga inhibitor	CHX counter	Lassa entry inh	Marburg entry inh	VACV mCherry inh
COc1ccccc1NC(=O)CSc1nncn1-c1cccnc1	-10%	24	1	5%	-3%	-10%
Cc1cc(C)c2c(N)c(C(=O)Nc3nccs3)sc2n1	x	-2	11	u	u	x
CCOc1ccc(CCNC(=O)CCCn2c(=O)c3cccn3c3cccnc32)cc1	-11%	x	x	0%[46.1 µM]	x	-18%
CCOC(=O)c1oc2c(c1C)-c1nn(Cc3cccc(Cl)c3)cc1CC2	-30%	x	x	-9%[46.1 µM]	6%[46.1 µM]	-5%
O=C(CSc1nc2ccccc2o1)N1CCOCC1	x	42*	27*	x	x	x
CSc1ccccc1OCc1cc(C(=O)N(C)Cc2c(C)n[nH]c2C)no1	-12%	11	14*	-29%	11%	i
Cc1ccc(SC[C@H](c2ccccc2)N2CCN(CC(C)C)CCC2=O)cc1	-11%	11	19	x	x	-6%
O=C(NCc1ccccn1)C1CCN(Cc2cccc(OCc3ccccc3)c2)CC1	-16%	-5	-2	-14%	u	-20%
O=C(OCc1nc2ccccc2s1)C1CCN(C2=NS(=O)(=O)c3ccccc32)CC1	x	60*	61*	21%	21%	x

Compound activity: PubChem, National Center for Advancing Translational Sciences (NCATS)
